PubChem BioAssay (NCI)
About 83,000 compounds went through this panel and 20% of them were active in at least one assay; those are over-represented in the sample as a whole.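 Cell lines were cultured in 96-well plates, exposed to a single compound concentration, and assessed for percent growth 48 hours later.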 The source made the active and inactive calls. The calls were made as follows: active = growth percent below 10; inactive = the rest.

Key:
Test in all cases: NCI-60 one-dose screen, 48 h (100 = growth as untreated, 0 = no growth, -100 = all killed)
Conditions in all cases: 10 µM unless noted
NCI-H23 lung = test system: NCI-H23 lung
NCI-H226 lung = test system: NCI-H226 lung
NCI-H322M lung = test system: NCI-H322M lung
HOP-62 NSCLC = test system: HOP-62 NSCLC
NCI-H460 lung = test system: NCI-H460 lung
HOP-92 NSCLC = test system: HOP-92 NSCLC
NCI-H522 lung = test system: NCI-H522 lung
A549/ATCC NSCLC = test system: A549/ATCC NSCLC
786-0 renal = test system: 786-0 renal
COLO 205 colon = test system: COLO 205 colon
DU-145 prostate = test system: DU-145 prostate
K-562 leukemia = test system: K-562 leukemia
MALME-3M melanoma = test system: MALME-3M melanoma
MDA-MB-231 breast = test system: MDA-MB-231 breast
RXF 393 renal = test system: RXF 393 renal
SF-268 CNS = test system: SF-268 CNS
SF-295 CNS = test system: SF-295 CNS
SF-539 CNS = test system: SF-539 CNS
UACC-257 melanoma = test system: UACC-257 melanoma
M14 melanoma = test system: M14 melanoma

Measured: growth

N#Cc1c(-c2ccc(Cl)cc2)nc2c(c(-c3ccccc3)nn2-c2ccccc2)c1-c1ccc(O)cc1
active: K-562 leukemia 8.36% | RXF 393 renal -27% | SF-295 CNS 1.71%
inactive: NCI-H23 lung 49% | NCI-H226 lung 65.9% | NCI-H322M lung 70.8% | HOP-62 NSCLC 49.9% | NCI-H460 lung 25.1% | HOP-92 NSCLC 56.4% | NCI-H522 lung 55.6% | A549/ATCC NSCLC 41.9% | 786-0 renal 17.7% | COLO 205 colon 52.6% | DU-145 prostate 50.8% | MALME-3M melanoma 61.5% | MDA-MB-231 breast 36.5% | SF-268 CNS 46.6% | SF-539 CNS 11.2% | UACC-257 melanoma 85.2% | M14 melanoma 38.3%

COc1cccc(OC)c1C(=O)N[C@@H]1C(=O)N2[C@@H]1SC(C)(C)[C@@H]2C(=O)O
inactive: NCI-H23 lung 103% | NCI-H226 lung 107% | NCI-H322M lung 95.6% | HOP-62 NSCLC 103% | NCI-H460 lung 112% | HOP-92 NSCLC 44.9% | NCI-H522 lung 88.7% | A549/ATCC NSCLC 105% | 786-0 renal 95.6% | COLO 205 colon 107% | DU-145 prostate 115% | K-562 leukemia 110% | MALME-3M melanoma 93.9% | MDA-MB-231 breast 102% | RXF 393 renal 125% | SF-268 CNS 109% | SF-295 CNS 105% | SF-539 CNS 108% | UACC-257 melanoma 103% | M14 melanoma 97.9%

Cc1cc(=O)oc2cc(OC(=O)N3CCN(C)CC3)ccc12
inactive: NCI-H23 lung 99.6% | NCI-H226 lung 101% | NCI-H322M lung 105% | HOP-62 NSCLC 104% | NCI-H460 lung 107% | HOP-92 NSCLC 103% | NCI-H522 lung 98.9% | A549/ATCC NSCLC 103% | 786-0 renal 108% | COLO 205 colon 116% | DU-145 prostate 110% | K-562 leukemia 90.3% | MALME-3M melanoma 103% | MDA-MB-231 breast 104% | RXF 393 renal 121% | SF-268 CNS 101% | SF-295 CNS 104% | SF-539 CNS 96.3% | UACC-257 melanoma 106% | M14 melanoma 95.5%

Cc1ccc(C(CC(=O)O)c2c(C)[nH][nH]c2=O)cc1 (stereo not given)
inactive: NCI-H23 lung 95.3% | NCI-H226 lung 102% | NCI-H322M lung 104% | HOP-62 NSCLC 97.9% | NCI-H460 lung 108% | HOP-92 NSCLC 118% | NCI-H522 lung 94.5% | A549/ATCC NSCLC 105% | 786-0 renal 96% | COLO 205 colon 113% | DU-145 prostate 106% | K-562 leukemia 90.8% | MALME-3M melanoma 99.4% | RXF 393 renal 102% | SF-268 CNS 94.9% | SF-295 CNS 102% | SF-539 CNS 97% | UACC-257 melanoma 104% | M14 melanoma 96.7%
active: MDA-MB-231 breast -33.1%

O=C(/C=C/c1sc(Cl)nc1Cl)c1ccc(Br)cc1
active: K-562 leukemia 9.52%
inactive: NCI-H23 lung 85.8% | NCI-H226 lung 81.6% | NCI-H322M lung 100% | HOP-62 NSCLC 97.3% | NCI-H460 lung 103% | HOP-92 NSCLC 90.2% | NCI-H522 lung 86.6% | A549/ATCC NSCLC 96.1% | 786-0 renal 92.2% | COLO 205 colon 78.8% | DU-145 prostate 98.6% | MALME-3M melanoma 83.6% | MDA-MB-231 breast 90.4% | RXF 393 renal 85.5% | SF-268 CNS 94.1% | SF-295 CNS 95.9% | SF-539 CNS 71.1% | UACC-257 melanoma 98.3% | M14 melanoma 67.8%

C[C@H]1[C@H]2[C@H]3CC[C@@H]4[C@@]5(C)CC[C@H](O)C(C)(C)[C@@H]5CC[C@@]4(C)[C@]3(C)CC[C@]23CO[C@]1(C)[C@@H](C(=O)/C=C\c1cccnc1)C3
inactive: NCI-H23 lung 59.5% | NCI-H226 lung 76.6% | NCI-H322M lung 88.4% | HOP-62 NSCLC 81.7% | NCI-H460 lung 40.7% | HOP-92 NSCLC 79.1% | NCI-H522 lung 38% | A549/ATCC NSCLC 57.8% | 786-0 renal 63.6% | COLO 205 colon 56.3% | DU-145 prostate 73.9% | K-562 leukemia 18% | MALME-3M melanoma 54.4% | MDA-MB-231 breast 82.1% | RXF 393 renal 75.2% | SF-268 CNS 81.9% | SF-295 CNS 79.9% | SF-539 CNS 77.8% | UACC-257 melanoma 49.3% | M14 melanoma 60.8%

CCS(=O)(=O)c1ncnc2nc[nH]c12
inactive: NCI-H23 lung 111% | NCI-H226 lung 94.2% | NCI-H322M lung 106% | HOP-62 NSCLC 93.5% | NCI-H460 lung 105% | HOP-92 NSCLC 77.1% | NCI-H522 lung 65.4% | A549/ATCC NSCLC 89.4% | 786-0 renal 95% | COLO 205 colon 102% | DU-145 prostate 112% | K-562 leukemia 101% | MALME-3M melanoma 106% | MDA-MB-231 breast 111% | RXF 393 renal 113% | SF-268 CNS 104% | SF-295 CNS 99.8% | SF-539 CNS 95.1% | UACC-257 melanoma 93.1% | M14 melanoma 88.1%

O=C(O)C(c1ccccc1)N1C(=O)CSC1=S (stereo not given)
inactive: NCI-H23 lung 106% | NCI-H226 lung 95.8% | NCI-H322M lung 97.9% | HOP-62 NSCLC 99.5% | NCI-H460 lung 107% | HOP-92 NSCLC 111% | NCI-H522 lung 88.2% | A549/ATCC NSCLC 92% | 786-0 renal 102% | COLO 205 colon 108% | DU-145 prostate 107% | K-562 leukemia 103% | MALME-3M melanoma 107% | MDA-MB-231 breast 108% | RXF 393 renal 108% | SF-268 CNS 94.4% | SF-295 CNS 104% | SF-539 CNS 100% | UACC-257 melanoma 101% | M14 melanoma 100%

COc1cccc2c(=O)c3c(sc12)c(N1CCNCC1)nc1ccccc13
inactive: NCI-H23 lung 77.3% | NCI-H226 lung 88.2% | NCI-H322M lung 92.8% | HOP-62 NSCLC 81% | HOP-92 NSCLC 51.7% | NCI-H522 lung 77.2% | A549/ATCC NSCLC 48.6% | 786-0 renal 78.9% | COLO 205 colon 30.9% | DU-145 prostate 35.8% | MALME-3M melanoma 104% | MDA-MB-231 breast 53.1% | RXF 393 renal 79.7% | SF-268 CNS 87.9% | SF-295 CNS 102% | SF-539 CNS 69.6% | UACC-257 melanoma 101% | M14 melanoma 81.3%
active: NCI-H460 lung -55.1% | K-562 leukemia -25.9%

O=c1ccn(Cc2cn(-c3c4ccccc4nc4ccccc34)nn2)c(=O)[nH]1
active: NCI-H522 lung -57.4%
inactive: NCI-H23 lung 94% | NCI-H226 lung 102% | NCI-H322M lung 99.2% | HOP-62 NSCLC 97.7% | NCI-H460 lung 96.5% | HOP-92 NSCLC 84.7% | A549/ATCC NSCLC 91.2% | 786-0 renal 90.9% | COLO 205 colon 108% | DU-145 prostate 74.6% | K-562 leukemia 33.1% | MALME-3M melanoma 98.6% | MDA-MB-231 breast 89.4% | RXF 393 renal 98.2% | SF-268 CNS 99.6% | SF-295 CNS 106% | SF-539 CNS 101% | UACC-257 melanoma 85.6% | M14 melanoma 98.4%

O=C1CCC(C(=O)NCCNCCNC(=O)C2CCC(=O)N2)N1 (stereo not given)
inactive: NCI-H23 lung 106% | NCI-H226 lung 97.7% | NCI-H322M lung 104% | HOP-62 NSCLC 93.7% | NCI-H460 lung 102% | HOP-92 NSCLC 80.6% | NCI-H522 lung 72.5% | A549/ATCC NSCLC 88.4% | 786-0 renal 101% | COLO 205 colon 110% | DU-145 prostate 109% | K-562 leukemia 101% | MALME-3M melanoma 105% | MDA-MB-231 breast 121% | RXF 393 renal 101% | SF-268 CNS 100% | SF-295 CNS 100% | SF-539 CNS 102% | UACC-257 melanoma 93% | M14 melanoma 96.5%

COc1ccc(C2CC(c3ccc(Nc4nc(Nc5ccc(F)cc5)nc(Nc5ccc(Cl)cc5)n4)cc3)=NN2C(C)=O)cc1 (stereo not given)
inactive: NCI-H23 lung 91.8% | NCI-H226 lung 97.7% | NCI-H322M lung 123% | HOP-62 NSCLC 110% | NCI-H460 lung 102% | HOP-92 NSCLC 82.8% | NCI-H522 lung 58.1% | A549/ATCC NSCLC 90.2% | 786-0 renal 98.9% | COLO 205 colon 96.1% | DU-145 prostate 122% | K-562 leukemia 114% | MALME-3M melanoma 88.1% | MDA-MB-231 breast 90.9% | RXF 393 renal 86.6% | SF-268 CNS 131% | SF-295 CNS 103% | SF-539 CNS 101% | UACC-257 melanoma 98.5% | M14 melanoma 104%

Fc1cc(-c2nnc3n2NC(=Nc2ccc(Cl)cc2)CS3)c(Cl)cc1Cl
active: HOP-92 NSCLC -18.6%
inactive: NCI-H23 lung 79.3% | NCI-H226 lung 122% | NCI-H322M lung 100% | HOP-62 NSCLC 73.6% | NCI-H460 lung 96.5% | NCI-H522 lung 76.3% | A549/ATCC NSCLC 87.5% | 786-0 renal 81.9% | COLO 205 colon 95.6% | DU-145 prostate 97.8% | K-562 leukemia 51.5% | MALME-3M melanoma 105% | MDA-MB-231 breast 104% | RXF 393 renal 89.8% | SF-268 CNS 91.7% | SF-295 CNS 81.5% | SF-539 CNS 98.6% | UACC-257 melanoma 92.5% | M14 melanoma 92.4%

CSc1nc2ccc(C)cc2cc1/C=N/O
inactive: NCI-H23 lung 99.4% | NCI-H226 lung 76.7% | NCI-H322M lung 94.3% | HOP-62 NSCLC 82.8% | NCI-H460 lung 91.1% | HOP-92 NSCLC 72.2% | NCI-H522 lung 75.7% | A549/ATCC NSCLC 71.8% | 786-0 renal 89.9% | COLO 205 colon 102% | DU-145 prostate 93% | K-562 leukemia 94.7% | MALME-3M melanoma 108% | MDA-MB-231 breast 83.5% | RXF 393 renal 87.3% | SF-268 CNS 83.1% | SF-295 CNS 101% | SF-539 CNS 91.1% | UACC-257 melanoma 80.6% | M14 melanoma 87.8%

COc1ccc([C@H]2c3cc(OC)c(OC)cc3C=C(C=O)C2CO)cc1OC (stereo not given in full)
inactive: NCI-H23 lung 62.8% | NCI-H226 lung 80.8% | NCI-H322M lung 97.8% | HOP-62 NSCLC 62.1% | NCI-H460 lung 69.8% | HOP-92 NSCLC 36.8% | NCI-H522 lung 32.1% | A549/ATCC NSCLC 80.6% | 786-0 renal 45.7% | COLO 205 colon 45% | DU-145 prostate 61.9% | K-562 leukemia 20.1% | MALME-3M melanoma 68.2% | MDA-MB-231 breast 70.2% | SF-268 CNS 60.5% | SF-295 CNS 12.7% | SF-539 CNS 38% | UACC-257 melanoma 39.7% | M14 melanoma 35.7%
active: RXF 393 renal -9.23%
